# A selection: hits, their analogues and other compounds. The true share with any hit is near 0.9%.
# RecA intein inh – blocks M. tuberculosis RecA intein splicing | P9WHJ3 | cell-free RecA intein splicing, fluorescence | inhibition, % (concentration not given with the values) | hit rate 0.75% among 290,000; in the data active = inhibition above about 30%;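 note: 0% = vehicle wells and 100% = reference inhibitor control wells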
# Target sequence (P9WHJ3 whole entry, looked up): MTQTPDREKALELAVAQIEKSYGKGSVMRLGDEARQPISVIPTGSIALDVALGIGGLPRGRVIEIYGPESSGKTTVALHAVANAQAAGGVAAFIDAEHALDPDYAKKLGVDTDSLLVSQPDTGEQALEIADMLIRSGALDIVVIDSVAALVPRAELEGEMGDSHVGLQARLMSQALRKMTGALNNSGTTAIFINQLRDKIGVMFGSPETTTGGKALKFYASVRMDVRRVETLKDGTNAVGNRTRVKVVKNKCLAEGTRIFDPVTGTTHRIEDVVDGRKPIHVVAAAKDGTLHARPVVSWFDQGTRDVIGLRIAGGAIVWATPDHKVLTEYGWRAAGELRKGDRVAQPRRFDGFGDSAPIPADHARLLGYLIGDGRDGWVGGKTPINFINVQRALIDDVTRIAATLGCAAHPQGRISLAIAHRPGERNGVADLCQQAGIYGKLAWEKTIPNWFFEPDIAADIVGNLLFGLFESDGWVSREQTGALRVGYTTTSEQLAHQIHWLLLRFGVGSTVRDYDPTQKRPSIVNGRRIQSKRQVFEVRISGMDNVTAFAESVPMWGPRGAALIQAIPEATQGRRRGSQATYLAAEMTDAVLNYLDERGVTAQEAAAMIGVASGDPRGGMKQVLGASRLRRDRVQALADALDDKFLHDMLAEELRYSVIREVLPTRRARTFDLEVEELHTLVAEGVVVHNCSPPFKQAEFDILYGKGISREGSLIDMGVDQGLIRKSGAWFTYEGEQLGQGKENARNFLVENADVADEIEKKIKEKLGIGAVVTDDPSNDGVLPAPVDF
# Mtb UGM inh – inhibitors of M. tuberculosis UDP-galactopyranose mutase; inhibition, % at 10 µM; AID 504406; hit rate 0.06% among 320,000; purified UGM, fluorescence polarization probe displacement; in the data active = inhibition above about 10%, passing the limit was not always enough
# TcdB GH inh – TcdB glycohydrolase inhibition; AID 652162; TcdB glycohydrolase enzymatic assay, plate reader; inhibition, % at 9.99 µM; P18177; hit rate 0.24% among 350,000; in the data active = inhibition above about 10%
# Mtb BioA inh – inhibitors of Mycobacterium tuberculosis BioA enzyme; purified M. tuberculosis BioA enzyme, plate reader; hit rate 0.096% among 360,000; inhibition, % at 9.99 µM; in the data active = inhibition above about 40%
# Rv3671c inh – inhibitors of M. tuberculosis serine protease Rv3671c; hit rate 0.048% among 320,000; inhibition, % at 5.96 µM; in the data active = inhibition above about 38%;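 note: extracellular domain of Rv3671c used as enzyme; 0% = enzyme with DMSO and 100% = no enzyme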
# FadD28 FP inh – M. tuberculosis FadD28 bisubstrate binding inhibition; FadD28 bisubstrate probe binding, fluorescence polarization; inhibition, % at 12.5 µM; hit rate 0.22% among 360,000; AID 588549; in the data active = inhibition above about 8.5%, passing the limit was not always enough
# GFP chromo cs – counter-screen GFP chromophore formation inhibition; shares compounds with RecA intein inh; cell-free GFP chromophore formation, fluorescence; EC50, µM; hit rate 83% among 2,100; call rule not given here
# * marks the source's active call; other numbers are inactive results; / = not tested or not shown.
SMILES,RecA intein inh,Mtb UGM inh,TcdB GH inh,Mtb BioA inh,Rv3671c inh,FadD28 FP inh,GFP chromo cs
C[C@H]1CN([C@@H](C)CO)C(=O)Cc2cc(NC(=O)Cn3cnnn3)ccc2O[C@H]1CN(C)Cc1ccc2c(c1)OCO2,/,/,-0.4,6.1,/,/,/
C[C@@H]1CN([C@@H](C)CO)C(=O)c2cccc(NC(=O)Nc3ccc(C(F)(F)F)cc3)c2O[C@H]1CN(C)C(=O)Nc1ccc2c(c1)OCO2,/,/,/,-2.4,/,/,/
CCc1ccc(S(=O)(=O)Nc2ccc(O)c3ccccc23)cc1,92.0*,-0.5,-1.1,0.3,-4.4,-2.5,0.151*
CS(=O)(=O)c1nc(-c2ccccc2)cc(C(F)(F)F)n1,65.9*,5.3,/,2.9,-9.2,-3.4,12.7*
COc1ccc2ccc3c(c2c1)N=C[C@]1(O3)N(C)c2ccccc2C1(C)C,89.2*,0.8,2.7,0.1,-85.2,0.4,12.2*
CCc1ccc(NC(=O)C(=O)N/N=C(\C)CC(=O)Nc2ccccn2)cc1,35.6*,-0.7,/,-5.1,-3.9,-3.8,>38
COc1cccc(NC(=S)/C(=C(\[O-])c2ccc(OC(F)F)cc2)[n+]2ccccc2)c1,36.7*,2.2,-2.4,/,-9.6,-2.3,35.3*
C[C@@H]1CN([C@@H](C)CO)C(=O)c2cc(NS(=O)(=O)c3ccc(F)cc3)ccc2O[C@H]1CN(C)S(C)(=O)=O,/,/,/,-1.0,/,/,/
COc1ccc(/C=C/C(=O)c2ccncc2)c2ccccc12,56.9*,-1.0,/,/,-11.4,-3.7,22.6*
CCC(=O)Nc1cccc(NC(=O)c2ccc(C)c([N+](=O)[O-])c2)c1,1.0,0.6,/,/,2.8,-0.8,/
CCOc1cc(/C=C2\C(=O)N(CCC#N)N=C2C)ccc1OCC(N)=O,88.3*,-0.3,-1.0,/,-152.5,1.0,9.29*
Fc1ccc(-[n+]2nc(Nc3ccccc3)sc2-c2c3ccccc3cc3ccccc23)cc1,48.6*,-1.2,6.2,-0.7,3.6,-9.3,16.4*
CCc1cccc(NC(=O)Cn2cccc2)c1,-1.0,-0.8,/,/,0.6,-1.5,/
COc1ccc(S(=O)(=O)N(C)C[C@H]2Oc3ccc(NC(=O)Cn4cnnn4)cc3C(=O)N([C@@H](C)CO)C[C@@H]2C)cc1,/,/,-4.8,0.0,/,/,/
Nc1ccc2ncccc2c1,70.1*,-2.9,1.8,/,-1.3,-0.1,16*
Cc1ccc(CNC(=O)c2ccc3c(=O)n(CC4CCCO4)c(=S)[nH]c3c2)cc1 (stereo not given),3.8,3.1,/,-0.5,-12.1,0.7,/
O=C(N(c1ccccc1)c1ccccc1)N(c1ccccc1)c1ccccc1,-0.3,-0.9,-1.0,-1.9,6.7,-0.6,/
Cc1ccc2c(c1)c1c(n2CC(O)CNC(C)(C)C)CCCC1 (stereo not given),/,/,0.4,-3.3,/,-0.2,/
O=C(N/N=C/c1cc(Cl)cc([N+](=O)[O-])c1O)c1ccccc1NS(=O)(=O)c1cccs1,33.2*,3.2,1.9,3.8,0.2,1.8,>38
C[C@@H]1CN([C@H](C)CO)C(=O)c2cccc(NS(=O)(=O)c3ccc(Cl)cc3)c2O[C@@H]1CN(C)C(=O)Nc1ccc2c(c1)OCO2,/,/,1.4,3.7,/,/,/
CCCc1[nH]nc2c1C(c1ccccc1OC)C(C#N)=C(N)O2 (stereo not given),61.5*,-2.5,/,0.1,-4.5,-3.8,20.3*
O=S(=O)(Nc1ccc(O)c2ccccc12)c1ccc(F)cc1,94.2*,7.5,0.2,-0.4,-98.0,-1.6,0.151*
CCOC(=O)c1c(NC(=O)c2ccco2)n(C2CCCCC2)c2nc3ccccc3nc12,54.8*,1.3,/,/,-32.1,0.8,21.2*
C/C=C/c1ccc([C@H]2[C@H](CO)N(C(=O)C3CC3)C23CN(C(=O)NC(C)C)C3)cc1,/,/,-1.7,/,/,/,/
C[C@@H]1CN([C@@H](C)CO)C(=O)c2cccc(NC(=O)CCCCCC(=O)Nc3ccccc3N)c2O[C@@H]1CN(C)C(=O)NC1CCCCC1,/,/,0.5,/,/,/,/
SMILES,RecA intein inh,Mtb UGM inh,TcdB GH inh,Mtb BioA inh,Rv3671c inh,FadD28 FP inh,GFP chromo cs
N#CC1=C(N)Oc2n[nH]c(-c3ccc(F)cc3)c2C1c1cccc(OC(=O)N2CCOCC2)c1 (stereo not given),79.9*,2.1,/,1.5,-8.7,-1.5,11.2*
c1ccc(CNc2nc(-c3ccccc3)nc3ccccc23)cc1,17.5,-1.1,1.2,-0.2,-19.9,-8.9,/
c1ccc(CNc2nc(NCc3ccccc3)c3ccccc3n2)cc1,60.0*,0.3,/,0.2,4.5,-2.9,22.8*
N#Cc1c(Cl)c(Cl)c2nnc(-c3ccc(Br)cc3)n2c1Cl,49.0*,0.8,/,/,0.3,/,5.15*
CC1=NNC(=O)/C1=C\c1cn(-c2ccccc2)nc1-c1ccc(F)cc1,65.6*,/,/,-2.2,/,-0.3,2.46*
[N-]=[N+]=Nc1ccccc1C[C@@]1(C(=O)NCc2ccccc2)N=C(c2ccc(OCCCO)cc2)O[C@@H]1c1ccccc1N=[N+]=[N-],/,/,0.7,-1.4,/,/,/
Cc1ccccc1N1C(=O)c2ccccc2C1Nc1cccnc1 (stereo not given),33.2*,0.5,-8.8,0.2,-4.7,-2.5,>38
CCC(=O)N[C@H]1CC[C@@H](CC(=O)NCCN2CCCCC2)O[C@@H]1CO,/,/,-0.3,-2.7,/,/,/
COc1cc(/C=N/NC(=S)Nc2cccc(Cl)c2C)ccc1OCC(=O)N1CC(C)OC(C)C1 (stereo not given),55.2*,0.1,/,0.0,5.8,-21.7,36.7*
COc1cccc(C#Cc2ccc([C@@H]3[C@H](CO)N4C(=O)CN(C(C)=O)C[C@@H]34)cc2)c1,/,/,1.6,/,/,/,/
COC(=O)c1ccccc1S(=O)(=O)N1CCC(NC(=O)c2ccccc2)CC1,45.3*,0.0,0.0,1.2,5.5,-1.2,>38
Cc1ccc(NC(=S)/C(=C(\[O-])c2ccc(C)c([N+](=O)[O-])c2)[n+]2ccccc2)cc1C,8.1,1.3,/,/,-4.8,/,/
CCOc1ccc(NC(=O)C(c2ccccn2)N(C(=O)CCl)c2ccc(F)cc2)cc1 (stereo not given),66.4*,-0.4,/,/,-10.7,-1.1,15.1*
CCCNC(=O)C[C@H]1CC[C@H]2[C@@H](COc3ccc(NC(=O)NC(C)C)cc3C(=O)N2C)O1,/,/,-0.2,-3.4,/,/,/
CCOC(=O)c1oc2nc(CC(C)C)c3c(c2c1N)CCC3,31.4*,-1.7,1.2,2.4,-3.8,-3.2,>38
COc1cc(C(=O)N/N=C/c2coc3ccc(Cl)cc3c2=O)ccc1O,22.8,-5.9,1.2,-1.1,-9.0,-4.8,/
CC(C)NC(=O)N1C[C@H]2[C@@H](c3ccccc31)[C@@H](CO)N2C(=O)Nc1cccc(F)c1,/,/,0.6,0.0,/,/,/
CCCNC(=O)N(C)C[C@H]1Oc2ncc(-c3ccc(OC)cc3)cc2C(=O)N([C@H](C)CO)C[C@@H]1C,/,/,-2.0,3.4,/,/,/
CNC[C@@H]1Oc2c(NC(=O)Nc3ccc(C(F)(F)F)cc3)cccc2C(=O)N([C@H](C)CO)C[C@H]1C,/,/,-1.7,1.2,/,/,/
Cc1[nH]c2ccccc2c1C(C#N)(C#N)C1C(=O)c2ccccc2C1=O,42.1*,-3.4,1.2,-1.3,-70.2,17.9*,34.1*
C/C=C/c1ccc([C@H]2[C@@H](CN(C)C(=O)C3CC3)N(C(=O)C3CC3)[C@H]2CO)cc1,/,/,-2.0,-4.2,/,/,/
